“And” between values parts separate entries of the source, which are not always exact repeats. Equal entries are not always repeated. The source made the active and inactive calls.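 How the source made its calls: active means binding below the plate cutoff, the plate median minus 3 SD, with a reading above zero; inconclusive means below the plate cutoff but reading exactly zero; inactive means the rest.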

For the assay, the system named is anti-desmoglein-3 scFv antibody binding to human DSG3. The assay is described as follows: blockers of pathogenic pemphigus antibody–desmoglein-3 binding – biochemical, validation compound set, bead-based, flow cytometry, pilot screen (AID 588368).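 Further: signal is the median channel fluorescence of bead-bound GFP antibody.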 The conditions noted are these: Protein G beads, DSG3-Fc, scFv-GFP binding, at 10 µM, hits give low values.
As for `C[N+]1(C)CCc2cc3c(cc2[C@H]1[C@@H]1OC(=O)c2c1ccc1c2OCO1)OCO3`, the binding (% of control) was 101% (inactive) and 97.9% (inactive).

With `COc1ccc(NC2=NCC(C)S2)cc1` (stereo not drawn), the binding (% of control) is 100% (inactive). The figure for `CC12CN3CC(C)(CN(C1)C3c1cccs1)C2O` (stereo not drawn) is 98% (inactive). In the case of `O=C1NCCN2CCCC12` (stereo not drawn) it was 101% (inactive); in that of `NNC(=O)c1ccc(Cl)cc1`, 98.7% (inactive). In the case of `CN1CCN(C(=O)OC2c3nccnc3C(=O)N2c2ccc(Cl)cn2)CC1` (stereo not drawn) it was 100% (inactive). Regarding `O=c1[nH]c2ccccc2n1C1CCN(CCCC(c2ccc(F)cc2)c2ccc(F)cc2)CC1`, the binding (% of control) was 114% (inactive).

As for `O=C1NC(=O)C2(Cc3ccccc3N3CCCC32)C(=O)N1c1ccc(Cl)cc1` (stereo not drawn), the binding (% of control) is 100% (inactive).

Regarding `CC1CCC[C@H](O)CCCCCc2cc(O)cc(O)c2C(=O)O1` (stereo partly drawn), the binding (% of control) was 106% (inactive). The figure for `O=c1cccc2n1C[C@H]1C[C@@H]2CN2CCCC[C@@H]12` is 101% (inactive); for `CC(=O)OC1C2CCC1C(N1CCCC1)CC2` (stereo not drawn) it is 103% (inactive); for `CCOc1ccc(C2C(C#N)=C(N)Oc3c2c(=O)oc2ccccc32)cc1` (stereo not drawn) it is 104% (inactive). The figure for `COc1cc2c3cc1Oc1cc(ccc1O)C[C@@H]1c4c(cc(OC)c(O)c4Oc4ccc(cc4)C[C@H]3N(C)CC2)CCN1C` is 105% (inactive); for `CN1CC[C@@]23CCCC[C@@H]2[C@@H]1Cc1ccc(O)cc13` it is 92% (inactive). The figure for `O=c1c2ccccc2[se]n1-c1ccccc1` is 9.72% (active); for `CC[N+]1(C)CCCC(OC(=O)C(O)(c2ccccc2)c2ccccc2)C1` (stereo not drawn) it is 107% (inactive); for `C[C@]12CCC(=O)C=C1CCC1C2CC[C@@]2(C)C1CC[C@@]2(O)CC#N` (stereo partly drawn) it is 97.9% (inactive). As for `C[C@H]1CC[C@@]2(C)[C@@H](CC[C@@H]3[C@@H]2CC[C@]2(C)[C@@H](O)CC[C@@H]32)C1`, the binding (% of control) is 99.5% (inactive). In the case of `C[C@H]1OC[C@@H](C[N+](C)(C)C)O1`, the binding (% of control) was 102% (inactive). The figure for `CC(C)(C)C(O)C(Oc1ccc(Cl)cc1)n1cncn1` (stereo not drawn) is 100% (inactive). The figure for `C[C@@H]1O[C@@H](O[C@H]2C[C@@H](O)[C@]3(CO)[C@H]4[C@H](O)C[C@]5(C)[C@@H](C6COC(=O)C6)CC[C@]5(O)[C@@H]4CC[C@]3(O)C2)[C@H](O)[C@H](O)[C@H]1O` (stereo partly drawn) is 104% (inactive); for `CC(=O)c1ccc(-c2ccccc2)cc1` it is 108% (inactive); for `CCOC(=O)c1cc2c(cn1)[nH]c1ccccc12` it is 98.5% (inactive).

The values are drawn from PubChem BioAssay.
